# Source: the supplement of paper PMC6555819
# How the values were obtained:
# Assay in all cases: PBM binding z-score (relative to random genomic background probes); higher = stronger binding; sequences stand for … in GC…GCGATTGACAGCGTAGAATGAAGG
# [1] = system: RARb homodimer (NR concentration 270 nM)
# In short: (§1)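 The probes on custom Agilent 4×180K protein-binding microarrays were double-stranded, with 34-nt variable regions bearing direct-repeat seeds, single-nucleotide variants, half-site ablations and random human genomic background sequences. Incubation lasted 1 h with ligand-free nuclear receptor dimers in PBS pH 7.4, 2% milk, 0.02% Triton X-100, 1 mM DTT, 0.2 mg/mL BSA and 0.4 mg/ml salmon testes DNA. Antibodies against each partner (one per run) detected bound dimers, and fluorescence scans were regression-normalized. Binding z-scores take the random background probes as reference.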
# [2] = system: RARg:RXRa (NR concentration 270 nM, RXRa partner concentration 90 nM)
# In short: as §1
# [3] = system: RARg homodimer (NR concentration 270 nM)
# In short: as §1
# [4] = system: RXRa DBDmut IVT, anti-RXR (DBD mutation: RXRa K156A/R161A, NR concentration 90 nM)
# In short: as §1
# [5] = system: RXRa homodimer (NR concentration 180 nM)
# In short: as §1
# [6] = system: THRa:RXRa (NR concentration 90 nM, RXRa partner concentration 90 nM)
# In short: as §1
# [7] = system: THRa homodimer (NR concentration 90 nM)
# In short: as §1
# [8] = system: VDR:RXRa (NR concentration 270 nM, RXRa partner concentration 90 nM)
# In short: as §1
# [9] = system: VDR homodimer (NR concentration 270 nM)
# In short: as §1
Sequence,PBM binding z-score [1],PBM binding z-score [2],PBM binding z-score [3],PBM binding z-score [4],PBM binding z-score [5],PBM binding z-score [6],PBM binding z-score [7],PBM binding z-score [8],PBM binding z-score [9]
CCTAGTTGGTCAAGGTCCCACACGCTATAGGTAC,1.27,0.7,1.19,0.446,0.433,0.687,0.94,0.398,0.734
CCTAGTTGGTCAGGAGGTCCCACACCGGATATGA,0.775,0.48,0.629,-0.686,0.0541,-0.131,0.411,0.0687,0.335
ATATGTAGGCTAGGGTCATTCAGAAAGTAGGGAA,2.44,3.25,2.17,2,4.11,3.74,2.36,3.8,2.49
CCTAGTTGGCCAAGGTCACACACGCTATAGGTAC,4.08,4.16,4.16,2.02,4.27,3.96,3.61,4.02,3.38
TTTCCAAGGTGAAAGGTCGTTGATGCACGCCTTG,2.58,4.16,1.99,0.408,5.33,3.76,1.38,3.38,1.38
CGAACTAGGTCAACAGGACAGTGAAGAGGTTGGA,3.39,4.36,5.29,1.54,3.09,2.81,0.737,1.53,0.504
ACTCGGAGGACAAAGGTGAGAGCTACGCCAGTGA,1.79,2.63,1.82,0.453,1.5,1.68,0.221,0.122,0.0446
CCGAGTACGTTACGAGGGGGCATTCAGTGCGAAT,1.5,1.85,1.41,3.95,1.17,2.36,0.395,4.15,4.78
ATATGTAGTTTAGGGTCATTCAGAAAGTAGGGAA,3.24,4.01,2.73,2.93,5.24,4.29,3.64,4.64,4.3
CCTTACGGGTCAAGGTAATAGCACGGGTGGTACG,2.82,4.6,4.42,0.648,4.79,2.66,0.382,2.65,0.423
GGAACGAGGGCATTCGAGTTGATAGCATGGCGAT,0.687,0.932,1.3,3.13,0.756,3.03,-0.775,3.76,2.78
CTATGTAGGTTAAGGGGGTCATTCACTTTGAAAG,3.95,5.11,4.05,2.33,5.85,3.53,1.72,7.21,5.5
AATACAGGGTCGCTAGGCCAGAGTAGGTACGAAT,0.921,1.37,1.37,0.47,1.52,1.09,0.0627,0.828,0.727
GCTGCTAGGTAAGGTTGGTCAGCTAACGGGTACG,0.738,-0.277,-0.313,-0.185,-0.296,0.277,-0.184,-0.447,-0.0228
CGAACTAGGTAAAAGGACAGTGAAAGGCGACGTA,1.17,0.486,0.964,-0.478,0.114,0.444,-0.377,-0.189,-0.349
CCTTACGGGTCAAGGTTATACCACGGGTGGTACG,3.44,4.96,4.75,0.758,5.09,2.97,0.619,3.65,1.65
CGAACTGGGTCAAAGGACAGTGAAAGGCGACGTA,2.58,3.7,3.67,0.996,3.11,1.95,0.161,1.39,0.185
CTATGTACGTTAAGGGGGTCATTCAGTTTGAAAG,3.65,4.57,3.69,2.99,5.04,3.86,2.71,6.72,5.96
ATCTCTAGGTTAAAGTTCAGTGAATCCCGAGGAT,2.94,3.52,3.27,1.18,4.46,2.3,0.775,2.76,3.12
TCGAGTAGGTTACGGGGGCATTCACGGATGAAGA,2.05,3.38,2.31,1.78,3.16,2.86,1.23,3.95,2.93
GATTCAGGGTCAGCTAGAGGCCAGAGTATGGAAA,3.87,7,5.09,1.93,4.72,3.52,1.01,4.09,0.938
TCAAGTAGGTTACGGGGGCATTCAGGGATGAAGA,2.65,3.75,3.05,2.81,3.19,3.8,2.1,4.11,4.17
CCGAGTAGGTTACGAGGGGGCATTAAGTGCGAAT,2.04,3.1,2.45,1.56,2.14,3.52,0.655,5.39,3.56
ATATGTAGGTTAGGGTCATGCAGAAAGTAGGGAA,3.55,4.44,3.61,2.02,5.67,4.25,3.53,4.36,2.78
ATATGTAGGTTTGGGTCATTCAGAAAGTAGGGAA,2.2,1.92,1.33,1.36,2.05,2.74,2.23,2.04,2.22
CTCGAAAGGTCGTGCTCAGGTGAGTACACCAAAC,2.93,5.5,4.41,2.36,5.63,4.01,1.21,3.6,2.52
